{"source": "paper PMC12820563", "about": "“FoxP3 forms a head-to-head dimer in vivo and stabilizes its multimerization on adjacent microsatellites”", "note": "Over roughly 16,000 sequences, “rpm ratio (pull-down/input)” has its median near 0.94; the highest 2% begin near 1.7. For the sample, the highest values were picked, then their nearest neighbours and some sequences at random."}
{"target": "T1, MBP-FoxP1dN (Mus musculus, UniProt P58462 326-579)", "T1 sequence": "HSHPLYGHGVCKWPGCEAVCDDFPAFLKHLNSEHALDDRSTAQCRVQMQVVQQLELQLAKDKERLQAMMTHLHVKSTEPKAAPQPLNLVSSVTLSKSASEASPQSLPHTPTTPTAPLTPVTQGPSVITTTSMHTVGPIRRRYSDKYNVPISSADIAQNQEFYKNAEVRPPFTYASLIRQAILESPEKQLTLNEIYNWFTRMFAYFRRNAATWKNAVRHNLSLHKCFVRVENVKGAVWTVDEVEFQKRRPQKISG", "assay": "PD-seq (MBP pull-down with sequencing); 20 mM Tris-HCl pH 7.5, 100 mM NaCl, 1.5 mM MgCl2, 0.4 uM protein, 0.1 uM dsDNA library, 30 min, room temperature, amylose pull-down; high values mean tight binding", "conditions": "protein: recombinant; tags: His6-MBP; chain copies: 2; dsDNA, one strand shown", "method_in_brief": "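Amylose resin was used to capture complexes formed during 30 min at room temperature in Tris pH 7.5 buffer with NaCl and MgCl2 between 0.4 µM His6-MBP-tagged mouse FoxP3 or FoxP1 fragment lacking the N-terminus, expressed in E. coli, and 0.1 µM Klenow-filled double-stranded degenerate DNA library. After three washes, the DNA was released with proteinase K, barcoded by PCR and sequenced on Illumina. Binding is pooled-replicate reads-per-million enrichment, pull-down over input.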"}
{"sequence": "GATGATTGTTCTCCCAGCTGATGAATTATTGCTATCGAGTAAACAAATTTTCCTAATCTTTCTGTTCAAGCGCCATCTAC", "binding signal": "1.3 RPM ratio (pull-down/input)"}
{"sequence": "GATGATTGTTCTCCCAGCTGATGAATTGGCCTTCTCGAGTAAACAAATTTTCCTAATCTTTCTGTTCAAGCGCCATCTAC", "binding signal": "0.772 RPM ratio (pull-down/input)"}
{"sequence": "GATGATTGTTCTCCCAGCTGATGAATTTTTTGTCTCGAGTAAACAAATTTTCCTAATCTTTCTGTTCAAGCGCCATCTAC", "binding signal": "0.905 RPM ratio (pull-down/input)"}
{"sequence": "GATGATTGTTCTCCCAGCTGATGAATTAACCTGCTCGAGTAAACAAATTTTCCTAATCTTTCTGTTCAAGCGCCATCTAC", "binding signal": "0.79 RPM ratio (pull-down/input)"}
{"sequence": "GATGATTGTTCTCCCAGCTGATGAATTAGTGTTTTCGAGTAAACAAATTTTCCTAATCTTTCTGTTCAAGCGCCATCTAC", "binding signal": "2.42 RPM ratio (pull-down/input)"}
{"sequence": "GATGATTGTTCTCCCAGCTGATGAATTTCATGTTTCGAGTAAACAAATTTTCCTAATCTTTCTGTTCAAGCGCCATCTAC", "binding signal": "0.998 RPM ratio (pull-down/input)"}
{"sequence": "GATGATTGTTCTCCCAGCTGATGAATTTTTGTTGTCGAGTAAACAAATTTTCCTAATCTTTCTGTTCAAGCGCCATCTAC", "binding signal": "2.85 RPM ratio (pull-down/input)"}
{"sequence": "GATGATTGTTCTCCCAGCTGATGAATTACTGATTTCGAGTAAACAAATTTTCCTAATCTTTCTGTTCAAGCGCCATCTAC", "binding signal": "1.24 RPM ratio (pull-down/input)"}
{"sequence": "GATGATTGTTCTCCCAGCTGATGAATTTCTTTTATCGAGTAAACAAATTTTCCTAATCTTTCTGTTCAAGCGCCATCTAC", "binding signal": "1.03 RPM ratio (pull-down/input)"}
{"sequence": "GATGATTGTTCTCCCAGCTGATGAATTTTTGCTTTCGAGTAAACAAATTTTCCTAATCTTTCTGTTCAAGCGCCATCTAC", "binding signal": "1.83 RPM ratio (pull-down/input)"}
{"sequence": "GATGATTGTTCTCCCAGCTGATGAATTTGTACTCTCGAGTAAACAAATTTTCCTAATCTTTCTGTTCAAGCGCCATCTAC", "binding signal": "1.15 RPM ratio (pull-down/input)"}
{"sequence": "GATGATTGTTCTCCCAGCTGATGAATTAATGTTGTCGAGTAAACAAATTTTCCTAATCTTTCTGTTCAAGCGCCATCTAC", "binding signal": "2.64 RPM ratio (pull-down/input)"}
{"sequence": "GATGATTGTTCTCCCAGCTGATGAATTCGATCTATCGAGTAAACAAATTTTCCTAATCTTTCTGTTCAAGCGCCATCTAC", "binding signal": "0.885 RPM ratio (pull-down/input)"}
{"sequence": "GATGATTGTTCTCCCAGCTGATGAATTTCCGAGATCGAGTAAACAAATTTTCCTAATCTTTCTGTTCAAGCGCCATCTAC", "binding signal": "0.797 RPM ratio (pull-down/input)"}
{"sequence": "GATGATTGTTCTCCCAGCTGATGAATTCGCTGTATCGAGTAAACAAATTTTCCTAATCTTTCTGTTCAAGCGCCATCTAC", "binding signal": "1.04 RPM ratio (pull-down/input)"}
{"sequence": "GATGATTGTTCTCCCAGCTGATGAATTTCCGAGGTCGAGTAAACAAATTTTCCTAATCTTTCTGTTCAAGCGCCATCTAC", "binding signal": "0.721 RPM ratio (pull-down/input)"}
{"sequence": "GATGATTGTTCTCCCAGCTGATGAATTTTGATTATCGAGTAAACAAATTTTCCTAATCTTTCTGTTCAAGCGCCATCTAC", "binding signal": "1.79 RPM ratio (pull-down/input)"}
{"sequence": "GATGATTGTTCTCCCAGCTGATGAATTTTGTTGGTCGAGTAAACAAATTTTCCTAATCTTTCTGTTCAAGCGCCATCTAC", "binding signal": "2.26 RPM ratio (pull-down/input)"}
{"sequence": "GATGATTGTTCTCCCAGCTGATGAATTTTTAATATCGAGTAAACAAATTTTCCTAATCTTTCTGTTCAAGCGCCATCTAC", "binding signal": "1.24 RPM ratio (pull-down/input)"}
{"sequence": "GATGATTGTTCTCCCAGCTGATGAATTTTGTACTTCGAGTAAACAAATTTTCCTAATCTTTCTGTTCAAGCGCCATCTAC", "binding signal": "0.97 RPM ratio (pull-down/input)"}
{"sequence": "GATGATTGTTCTCCCAGCTGATGAATTAGTAACATCGAGTAAACAAATTTTCCTAATCTTTCTGTTCAAGCGCCATCTAC", "binding signal": "1.45 RPM ratio (pull-down/input)"}
{"sequence": "GATGATTGTTCTCCCAGCTGATGAATTTATTTGTTCGAGTAAACAAATTTTCCTAATCTTTCTGTTCAAGCGCCATCTAC", "binding signal": "2.15 RPM ratio (pull-down/input)"}
{"sequence": "GATGATTGTTCTCCCAGCTGATGAATTTGAGCTCTCGAGTAAACAAATTTTCCTAATCTTTCTGTTCAAGCGCCATCTAC", "binding signal": "0.775 RPM ratio (pull-down/input)"}
{"sequence": "GATGATTGTTCTCCCAGCTGATGAATTCTTTGTGTCGAGTAAACAAATTTTCCTAATCTTTCTGTTCAAGCGCCATCTAC", "binding signal": "1.06 RPM ratio (pull-down/input)"}
